Test results published in publication PMC7862700, “An all-to-all approach to the identification of sequence-specific readers for epigenetic DNA modifications on cytosine”.

Experiments:
Assay in all cases: DAPPL (digital affinity profiling via proximity ligation, sequencing); 10 mM Tris-HCl pH 7.5, 50 mM NaCl, 1 mM DTT, 4% glycerol, room temperature, 30 min; GST-TFs on glutathione beads, 16-mer random dsDNA library, 0.1% formaldehyde crosslink after washing; high values mean tight binding
Conditions in all cases: protein: recombinant; tags: N-terminal GST; dsDNA, one strand shown
FLI1 = molecular target: T1, FLI1 (Homo sapiens, UniProt Q01543 1-452)
T1 sequence: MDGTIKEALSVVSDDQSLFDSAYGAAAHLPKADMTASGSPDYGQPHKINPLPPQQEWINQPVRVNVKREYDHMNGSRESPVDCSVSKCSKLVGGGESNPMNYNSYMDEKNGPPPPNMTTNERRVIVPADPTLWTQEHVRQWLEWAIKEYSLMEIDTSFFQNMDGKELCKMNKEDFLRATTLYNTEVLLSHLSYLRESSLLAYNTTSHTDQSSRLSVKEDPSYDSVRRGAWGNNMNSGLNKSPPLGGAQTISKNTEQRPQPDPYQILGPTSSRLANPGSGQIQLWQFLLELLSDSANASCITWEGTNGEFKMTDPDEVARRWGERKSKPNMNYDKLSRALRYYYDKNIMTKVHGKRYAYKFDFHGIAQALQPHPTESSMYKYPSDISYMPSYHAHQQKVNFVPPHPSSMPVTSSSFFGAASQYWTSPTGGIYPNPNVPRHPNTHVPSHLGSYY
How it was run: (§1)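 Binding signal is given per hexamer as its read frequency for a factor divided by its frequency in the tag-only sample. GST-fused human transcription factors were expressed in yeast, captured on glutathione beads, barcoded with DNA and pooled with that sample, then incubated with 200 nmole of a 16-mer random double-stranded DNA library in Tris/NaCl/DTT/glycerol buffer for 30 min at room temperature. The pools were then washed, crosslinked, proximity-ligated, amplified by PCR and sequenced on an Illumina NextSeq500.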

GABPA = molecular target: T2, GABPA (Homo sapiens, UniProt Q06546 1-454)
T2 sequence: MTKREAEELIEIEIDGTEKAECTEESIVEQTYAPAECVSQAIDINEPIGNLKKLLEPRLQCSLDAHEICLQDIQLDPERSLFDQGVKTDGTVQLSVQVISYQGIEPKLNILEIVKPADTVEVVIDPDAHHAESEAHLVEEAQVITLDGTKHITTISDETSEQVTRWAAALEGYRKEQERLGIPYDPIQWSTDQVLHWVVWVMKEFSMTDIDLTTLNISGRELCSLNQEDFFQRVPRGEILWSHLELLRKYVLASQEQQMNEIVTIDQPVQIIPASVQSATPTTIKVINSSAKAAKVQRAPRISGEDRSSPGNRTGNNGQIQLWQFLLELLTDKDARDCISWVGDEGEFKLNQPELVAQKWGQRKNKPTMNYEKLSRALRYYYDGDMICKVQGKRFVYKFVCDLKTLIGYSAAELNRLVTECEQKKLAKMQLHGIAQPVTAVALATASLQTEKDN
How it was run: as §1

ERG = molecular target: T3, ERG (Homo sapiens, UniProt P11308 1-479)
T3 sequence: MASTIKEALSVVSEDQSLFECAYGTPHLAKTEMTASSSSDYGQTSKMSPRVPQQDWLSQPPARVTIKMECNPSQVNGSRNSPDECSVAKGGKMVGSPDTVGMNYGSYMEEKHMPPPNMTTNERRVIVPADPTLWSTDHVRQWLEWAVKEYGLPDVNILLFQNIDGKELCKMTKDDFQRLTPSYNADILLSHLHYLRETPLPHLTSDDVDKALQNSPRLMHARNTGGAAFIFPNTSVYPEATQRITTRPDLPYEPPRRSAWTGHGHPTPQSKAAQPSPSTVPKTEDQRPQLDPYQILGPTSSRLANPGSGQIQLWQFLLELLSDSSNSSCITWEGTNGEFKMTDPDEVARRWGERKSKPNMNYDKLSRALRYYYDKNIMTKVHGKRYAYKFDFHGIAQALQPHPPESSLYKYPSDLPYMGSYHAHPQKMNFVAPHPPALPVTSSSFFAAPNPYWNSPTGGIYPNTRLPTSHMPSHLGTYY
How it was run: as §1

ELF1 = ELF1 (Homo sapiens, UniProt P32519 1-619)
ELF1, sequence (P32519 whole entry): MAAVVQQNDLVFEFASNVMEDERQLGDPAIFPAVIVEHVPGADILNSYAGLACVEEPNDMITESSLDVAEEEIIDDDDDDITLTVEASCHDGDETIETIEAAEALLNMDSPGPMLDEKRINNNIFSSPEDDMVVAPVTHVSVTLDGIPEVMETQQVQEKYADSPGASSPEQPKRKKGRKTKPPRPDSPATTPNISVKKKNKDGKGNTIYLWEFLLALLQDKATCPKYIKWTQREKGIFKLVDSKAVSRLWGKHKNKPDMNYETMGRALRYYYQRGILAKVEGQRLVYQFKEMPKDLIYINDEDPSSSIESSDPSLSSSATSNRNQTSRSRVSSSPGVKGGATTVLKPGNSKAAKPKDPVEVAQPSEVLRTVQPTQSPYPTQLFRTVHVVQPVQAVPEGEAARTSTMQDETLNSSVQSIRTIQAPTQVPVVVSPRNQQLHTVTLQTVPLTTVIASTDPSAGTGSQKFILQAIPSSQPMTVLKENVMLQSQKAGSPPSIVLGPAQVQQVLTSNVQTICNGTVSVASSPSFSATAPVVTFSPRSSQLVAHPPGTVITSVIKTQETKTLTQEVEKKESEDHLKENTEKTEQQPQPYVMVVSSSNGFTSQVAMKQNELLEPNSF
How it was run: as §1

EHF = molecular target: T4, EHF (Homo sapiens, UniProt Q9NZC4 1-300)
T4 sequence: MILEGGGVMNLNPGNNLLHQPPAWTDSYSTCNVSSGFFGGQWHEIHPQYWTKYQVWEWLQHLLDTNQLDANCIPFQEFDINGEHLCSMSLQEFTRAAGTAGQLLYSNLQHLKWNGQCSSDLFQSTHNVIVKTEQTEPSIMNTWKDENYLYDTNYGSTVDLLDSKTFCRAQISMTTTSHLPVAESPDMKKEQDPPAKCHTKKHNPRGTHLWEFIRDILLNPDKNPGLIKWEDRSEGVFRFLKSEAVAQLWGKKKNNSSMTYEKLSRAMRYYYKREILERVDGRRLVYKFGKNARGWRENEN
How it was run: as §1

SPI1 = SPI1 (Homo sapiens, UniProt P17947 1-270)
How it was run: as §1

SPIB = SPIB (Homo sapiens, UniProt Q01892 1-262)
SPIB, sequence (Q01892 whole entry): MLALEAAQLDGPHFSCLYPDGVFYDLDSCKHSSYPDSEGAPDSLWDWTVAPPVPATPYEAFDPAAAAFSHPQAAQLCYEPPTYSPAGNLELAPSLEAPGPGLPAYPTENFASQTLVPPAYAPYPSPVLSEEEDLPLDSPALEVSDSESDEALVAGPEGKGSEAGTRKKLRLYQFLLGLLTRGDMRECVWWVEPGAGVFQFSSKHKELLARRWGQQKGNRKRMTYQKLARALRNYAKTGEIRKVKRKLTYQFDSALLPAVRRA
How it was run: as §1

ETV5 = ETV5 (Homo sapiens, UniProt P41161 1-510)
ETV5, sequence (P41161 whole entry): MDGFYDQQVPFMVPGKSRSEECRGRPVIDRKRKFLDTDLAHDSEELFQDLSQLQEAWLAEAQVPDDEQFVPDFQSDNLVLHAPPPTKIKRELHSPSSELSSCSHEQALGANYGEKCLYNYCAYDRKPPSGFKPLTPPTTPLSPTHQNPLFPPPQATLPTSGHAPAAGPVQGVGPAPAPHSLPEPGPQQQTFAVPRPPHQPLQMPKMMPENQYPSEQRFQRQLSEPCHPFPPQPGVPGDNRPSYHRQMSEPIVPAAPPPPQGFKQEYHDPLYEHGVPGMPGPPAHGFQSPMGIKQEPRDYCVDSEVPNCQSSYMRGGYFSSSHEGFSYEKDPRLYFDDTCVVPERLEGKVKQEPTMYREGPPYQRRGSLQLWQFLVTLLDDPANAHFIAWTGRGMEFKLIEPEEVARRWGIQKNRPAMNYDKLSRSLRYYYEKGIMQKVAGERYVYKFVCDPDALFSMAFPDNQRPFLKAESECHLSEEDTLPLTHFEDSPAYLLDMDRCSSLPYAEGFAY
How it was run: as §1

SPIC = molecular target: T5, SPIC (Homo sapiens, UniProt Q8N5J4 1-248)
T5 sequence: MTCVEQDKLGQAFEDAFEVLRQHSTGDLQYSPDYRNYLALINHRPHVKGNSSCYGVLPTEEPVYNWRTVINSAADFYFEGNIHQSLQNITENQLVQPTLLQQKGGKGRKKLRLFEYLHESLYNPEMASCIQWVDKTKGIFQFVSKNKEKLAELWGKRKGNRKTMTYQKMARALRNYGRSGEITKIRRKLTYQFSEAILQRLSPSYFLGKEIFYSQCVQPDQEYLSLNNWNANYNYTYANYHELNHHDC
How it was run: as §1

ELF4 = ELF4 (Homo sapiens, UniProt Q99607 1-663)
ELF4, sequence (Q99607 whole entry): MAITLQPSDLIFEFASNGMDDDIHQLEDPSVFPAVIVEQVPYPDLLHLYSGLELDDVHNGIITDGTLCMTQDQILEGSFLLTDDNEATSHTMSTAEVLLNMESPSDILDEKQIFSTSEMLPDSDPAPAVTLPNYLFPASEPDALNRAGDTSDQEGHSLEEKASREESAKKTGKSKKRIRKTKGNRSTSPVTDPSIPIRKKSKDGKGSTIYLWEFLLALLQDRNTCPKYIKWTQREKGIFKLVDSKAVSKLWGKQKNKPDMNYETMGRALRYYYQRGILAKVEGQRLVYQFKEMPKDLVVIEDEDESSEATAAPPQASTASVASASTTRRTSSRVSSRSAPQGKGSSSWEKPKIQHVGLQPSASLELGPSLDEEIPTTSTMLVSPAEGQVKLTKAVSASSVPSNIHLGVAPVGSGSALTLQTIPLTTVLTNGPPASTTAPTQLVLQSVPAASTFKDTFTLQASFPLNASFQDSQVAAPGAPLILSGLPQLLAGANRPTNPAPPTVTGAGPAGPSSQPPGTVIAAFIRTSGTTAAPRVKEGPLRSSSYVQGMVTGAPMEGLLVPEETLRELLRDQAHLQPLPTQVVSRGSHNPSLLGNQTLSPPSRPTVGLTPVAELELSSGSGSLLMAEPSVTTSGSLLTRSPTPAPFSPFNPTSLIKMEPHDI
How it was run: as §1

ETV1 = ETV1 (Homo sapiens, UniProt P50549 1-477)
ETV1, sequence (P50549 whole entry): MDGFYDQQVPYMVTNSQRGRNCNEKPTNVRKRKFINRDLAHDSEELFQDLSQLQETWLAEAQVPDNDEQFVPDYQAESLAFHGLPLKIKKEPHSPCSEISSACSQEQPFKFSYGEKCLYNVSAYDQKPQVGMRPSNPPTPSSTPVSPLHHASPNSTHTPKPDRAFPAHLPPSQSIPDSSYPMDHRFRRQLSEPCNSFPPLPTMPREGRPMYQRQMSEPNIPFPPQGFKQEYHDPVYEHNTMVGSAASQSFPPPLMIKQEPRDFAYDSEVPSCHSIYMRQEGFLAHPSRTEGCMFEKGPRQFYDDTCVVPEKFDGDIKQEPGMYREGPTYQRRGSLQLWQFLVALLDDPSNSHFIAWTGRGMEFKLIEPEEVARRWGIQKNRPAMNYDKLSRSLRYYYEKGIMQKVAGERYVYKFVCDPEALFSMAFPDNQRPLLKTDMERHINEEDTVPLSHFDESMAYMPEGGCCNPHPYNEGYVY
How it was run: as §1

ERF = molecular target: T6, ERF (Homo sapiens, UniProt P50548 1-548)
T6 sequence: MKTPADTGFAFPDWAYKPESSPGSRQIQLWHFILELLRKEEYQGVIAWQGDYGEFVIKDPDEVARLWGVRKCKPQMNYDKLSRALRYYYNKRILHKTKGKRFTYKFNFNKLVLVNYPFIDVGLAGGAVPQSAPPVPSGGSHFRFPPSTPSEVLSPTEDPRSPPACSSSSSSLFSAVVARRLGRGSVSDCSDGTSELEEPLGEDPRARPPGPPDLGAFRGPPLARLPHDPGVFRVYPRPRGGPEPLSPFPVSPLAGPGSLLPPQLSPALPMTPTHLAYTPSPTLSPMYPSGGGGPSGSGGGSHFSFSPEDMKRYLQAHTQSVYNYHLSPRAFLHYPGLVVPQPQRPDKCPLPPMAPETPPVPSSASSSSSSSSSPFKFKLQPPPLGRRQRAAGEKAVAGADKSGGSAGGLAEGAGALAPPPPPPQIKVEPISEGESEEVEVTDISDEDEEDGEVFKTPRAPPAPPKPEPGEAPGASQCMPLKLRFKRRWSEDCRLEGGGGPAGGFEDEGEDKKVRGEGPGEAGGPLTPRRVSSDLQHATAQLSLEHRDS
How it was run: as §1

ETV3L = molecular target: T7, ETV3L (Homo sapiens, UniProt Q6ZN32 1-361)
T7 sequence: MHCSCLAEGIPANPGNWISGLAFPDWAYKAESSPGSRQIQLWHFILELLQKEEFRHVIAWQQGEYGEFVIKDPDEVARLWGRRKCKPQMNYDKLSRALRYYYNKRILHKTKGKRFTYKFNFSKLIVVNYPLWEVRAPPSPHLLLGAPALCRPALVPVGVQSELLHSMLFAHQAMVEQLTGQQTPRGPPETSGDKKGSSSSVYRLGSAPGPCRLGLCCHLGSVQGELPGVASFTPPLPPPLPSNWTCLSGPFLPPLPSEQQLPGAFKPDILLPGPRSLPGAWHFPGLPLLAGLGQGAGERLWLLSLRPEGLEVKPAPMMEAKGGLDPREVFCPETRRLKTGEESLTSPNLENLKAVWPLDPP
How it was run: as §1

ETS2 = molecular target: T8, ETS2 (Homo sapiens, UniProt P15036 1-469)
T8 sequence: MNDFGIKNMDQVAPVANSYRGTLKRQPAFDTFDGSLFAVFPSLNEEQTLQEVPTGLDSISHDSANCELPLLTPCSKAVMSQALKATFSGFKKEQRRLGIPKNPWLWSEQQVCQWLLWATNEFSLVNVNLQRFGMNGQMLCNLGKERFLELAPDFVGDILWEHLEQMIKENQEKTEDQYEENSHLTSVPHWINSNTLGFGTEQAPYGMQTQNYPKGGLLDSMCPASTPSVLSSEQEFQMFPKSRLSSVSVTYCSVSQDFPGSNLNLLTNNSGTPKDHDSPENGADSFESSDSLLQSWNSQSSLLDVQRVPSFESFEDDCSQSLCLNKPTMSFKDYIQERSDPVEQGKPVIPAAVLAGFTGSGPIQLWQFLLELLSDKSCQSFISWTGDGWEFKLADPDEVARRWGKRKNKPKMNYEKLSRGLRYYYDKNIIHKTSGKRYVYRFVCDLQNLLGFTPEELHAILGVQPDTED
How it was run: as §1

ELF5 = molecular target: T9, ELF5 (Homo sapiens, UniProt Q9UKW6-2 1-255)
T9 sequence: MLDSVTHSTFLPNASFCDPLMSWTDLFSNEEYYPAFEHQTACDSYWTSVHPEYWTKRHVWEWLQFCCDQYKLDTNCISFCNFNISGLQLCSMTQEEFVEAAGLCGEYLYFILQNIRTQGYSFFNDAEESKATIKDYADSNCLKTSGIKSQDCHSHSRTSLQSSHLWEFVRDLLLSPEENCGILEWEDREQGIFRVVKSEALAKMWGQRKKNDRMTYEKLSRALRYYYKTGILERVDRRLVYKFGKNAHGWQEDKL
How it was run: as §1

ELK3 = molecular target: T10, ELK3 (Homo sapiens, UniProt P41970 1-407)
T10 sequence: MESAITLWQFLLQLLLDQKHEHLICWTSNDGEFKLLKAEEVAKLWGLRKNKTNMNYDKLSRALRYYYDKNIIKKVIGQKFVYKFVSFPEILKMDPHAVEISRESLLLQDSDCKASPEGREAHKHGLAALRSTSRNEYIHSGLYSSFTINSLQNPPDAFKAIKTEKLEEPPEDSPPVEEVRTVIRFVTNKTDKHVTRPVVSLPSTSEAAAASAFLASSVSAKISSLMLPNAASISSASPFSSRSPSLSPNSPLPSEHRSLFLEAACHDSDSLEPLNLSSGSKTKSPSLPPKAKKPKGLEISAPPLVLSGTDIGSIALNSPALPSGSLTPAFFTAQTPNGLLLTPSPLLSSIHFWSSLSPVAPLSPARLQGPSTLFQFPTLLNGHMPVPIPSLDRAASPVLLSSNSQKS
How it was run: as §1

ETV3 = molecular target: T11, ETV3 (Homo sapiens, UniProt P41162-2 1-143)
T11 sequence: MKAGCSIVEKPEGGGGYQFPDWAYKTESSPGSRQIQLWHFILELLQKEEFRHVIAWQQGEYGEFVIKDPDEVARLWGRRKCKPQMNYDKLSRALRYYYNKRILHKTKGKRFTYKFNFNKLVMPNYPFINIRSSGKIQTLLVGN
How it was run: as §1

Row | Sequence | binding signal (FLI1) | binding signal (GABPA) | binding signal (ERG) | binding signal (ELF1) | binding signal (EHF) | binding signal (SPI1) | binding signal (SPIB) | binding signal (ETV5) | binding signal (SPIC) | binding signal (ELF4) | binding signal (ETV1) | binding signal (ERF) | binding signal (ETV3L) | binding signal (ETS2) | binding signal (ELF5) | binding signal (ELK3) | binding signal (ETV3)
1 | TGTGGT | 1.08 fold enrichment (6-mer frequency, TF over GST control) | 1.09 fold enrichment (6-mer frequency, TF over GST control) | 1.07 fold enrichment (6-mer frequency, TF over GST control) | 1.01 fold enrichment (6-mer frequency, TF over GST control) | 1.08 fold enrichment (6-mer frequency, TF over GST control) | 1.05 fold enrichment (6-mer frequency, TF over GST control) | 1.16 fold enrichment (6-mer frequency, TF over GST control) | 1.04 fold enrichment (6-mer frequency, TF over GST control) | 1.02 fold enrichment (6-mer frequency, TF over GST control) | 1.04 fold enrichment (6-mer frequency, TF over GST control) | 1.01 fold enrichment (6-mer frequency, TF over GST control) | 1.06 fold enrichment (6-mer frequency, TF over GST control) | 1.04 fold enrichment (6-mer frequency, TF over GST control) | 1.05 fold enrichment (6-mer frequency, TF over GST control) | 1.03 fold enrichment (6-mer frequency, TF over GST control) | – | –
2 | TCGCTG | 1.02 fold enrichment (6-mer frequency, TF over GST control) | 1.01 fold enrichment (6-mer frequency, TF over GST control) | 1.02 fold enrichment (6-mer frequency, TF over GST control) | 1.05 fold enrichment (6-mer frequency, TF over GST control) | 1.1 fold enrichment (6-mer frequency, TF over GST control) | – | 1.22 fold enrichment (6-mer frequency, TF over GST control) | 1.11 fold enrichment (6-mer frequency, TF over GST control) | 1.19 fold enrichment (6-mer frequency, TF over GST control) | 1.05 fold enrichment (6-mer frequency, TF over GST control) | 1.15 fold enrichment (6-mer frequency, TF over GST control) | 1.16 fold enrichment (6-mer frequency, TF over GST control) | 1.05 fold enrichment (6-mer frequency, TF over GST control) | 1.12 fold enrichment (6-mer frequency, TF over GST control) | – | 1.23 fold enrichment (6-mer frequency, TF over GST control) | 1.13 fold enrichment (6-mer frequency, TF over GST control)
